MCF10A rereplic: inducers of DNA re-replication in MCF 10A breast cells; MCF 10A DNA re-replication, Hoechst nuclear intensity, 48 h; Potency, µM (titrated, usually from 46.1 µM), for inactives: top-dose activity, positive = re-replication, most hits filed as activators; 350,000 compounds, 2.9% hits; AID 624296; further: potency means the concentration at half of the fitted maximal effect; % of control where 0% means no effect; nearly all actives have a fitted effect of over 50% in size
ATXN2 expr inh: ATXN2 expression inhibition. HEK-293 ATXN2-luciferase reporter, luminescence, 24 h. Potency, µM (titrated, usually from 57 µM), for the others: top-dose activity change, negative = inhibition, most hits filed as inhibitors. 360,000 compounds, 0.72% hits; further: potency means the concentration at half of the fitted maximal effect; on the % scale 0 is the no-effect control and ±100 the full control effect; nearly all actives have a fitted effect of over 55% in size
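ATXN2-luciferase reporter cells (luciferase flanked by upstream and downstream ATXN2 gene portions) were treated 24 h at 37 °C with compounds at up to 57 uM. SteadyGlo luminescence gave expression; GF-AFC fluorescence gave viability.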
PINK1 expr mod: modulators of PINK1 expression; PINK1 immunofluorescence, high-content cytometry, 24 h; Potency, µM (doses to about 76.6 µM), for inactives: at the top dose activation (PINK1 increase), hits mostly activators; 410,000 compounds, 0.2% hits; AID 624263; active means well fitted activation curve with a large enough effect; inconclusive means small, poorly fitted or top-dose-only effect; cell line not stated here; further: potency means the concentration at half of the fitted maximal effect; % of control where 0% means no effect; nearly all actives have a fitted effect of over 65% in size
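Stable cell line treated 24 h with compounds at 5 concentrations (CCCP controls), then fixed and immunostained for PINK1 plus nuclear and cell stains; PINK1 immunofluorescence quantified by laser-scanning microplate cytometry.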
IL-1B inflam inh: inflammasome signaling inhibition, IL-1 beta readout. 360,000 compounds, 4.7% hits. THP-1 LPS/ATP IL-1B secretion, AlphaLISA, 16 h; stronger effect = lower value. activity change, % at 57.5 µM; in the data active means activity change below about -50%; inconclusive means mostly about -30% to -49%; further: on the % scale 0 is the no-effect control and ±100 the full control effect
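THP-1 cells pretreated 1 hr with compounds (up to 57.5 uM final), then stimulated with LPS (250 ng/mL final) plus ATP (1.25 mM final); secreted IL-1B measured by AlphaLISA after 16 hr, decreased signal indicating inhibition.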
SW480 rereplic: DNA re-replication induction in SW480 cells. SW480 DNA re-replication, Hoechst DNA content imaging, 48 h. Potency, µM (titrated, usually from 46.1 µM), for inactives: top-dose re-replication activation, actives largely listed as activators. 340,000 compounds, 1.8% hits; further: potency means the concentration at half of the fitted maximal effect; % of control where 0% means no effect; nearly all actives have a fitted effect of over 55% in size
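Cells (250 per well) received 23 nL compound or DMSO by pin tool and were kept 48 hr at 37 C, 5% CO2. Nuclei were then stained with Hoechst for 40 min and scanned for DNA content.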
ATXN viability: viability counter-screen for ATXN expression inhibitors; S2 cells (HEK-293 line with an ATXN2-luciferase reporter) viability, CellTiter-Fluor protease fluorescence, 24 h; Potency, µM (titrated, usually from 56.7 µM), usual class: cytotoxic; 400,000 compounds, 0.49% hits; AID 651635; further: potency means the concentration at half of the fitted maximal effect; nearly all actives have a fitted effect of over 40% in size
Starred values were filed as active, the others as inactive; i = inactive; ? = inconclusive; . = no result shown; [ ] = another dose, or the depositor's remark. Compounds with a hit are over-represented: about 7.1% of the library has one in this group of screens. Unless noted, the call rests on the fitted dose curve; in most records, active means well fitted curve in the direction sought with a large enough effect; inconclusive means small, poorly fitted or top-dose-only effect, or another doubt; inactive means no such curve, though single readings can be large; an effect the other way counts as inactive or inconclusive.

SMILES | MCF10A rereplic | ATXN2 expr inh | PINK1 expr mod | IL-1B inflam inh | SW480 rereplic | ATXN viability
CC1CC2=C(NC(=S)NC2c2cccc(F)c2)/C(=C/c2cccc(F)c2)C1 (configuration not stated) | ? | -25.7% | 2.3% | -63.8* | 18.1% | i
COc1ccccc1CN1CCCC(C(=O)N(C)Cc2ccccc2)C1 (configuration not stated) | 6.3% | -26.5% | -5.7% | -0.6 | 4.0% | ?
N#C/C(=C\C=C\c1ccccc1[N+](=O)[O-])C(=O)NC1CCCCC1 | 9.2µM* | ? | -0.2% | -104.0* | ? | ?
C#CC[N+](CC)(CC)CC#Cc1ccccc1 | 1.6% | -13.5% | 4.2% | 23.5 | -5.6% | i
COc1ccccc1CCNC(=O)c1ccc(-c2nc(CSc3ccc(C)cc3)c(C)o2)cc1 | . | -23.2% | 2.6% | . | . | i
Clc1cccc(/C(Cc2nc3ccccc3[nH]2)=N\Nc2ccccc2)c1 | ? | 39.3% | ? | -78.2* | ? | i
O=C(Nc1nccs1)c1ccc(S(=O)(=O)NCc2cccs2)cc1 | ? | 16.7% | . | -75.8* | 27.7% | i
COc1ccc(C2Nc3ccc(NC(C)=O)cc3C(=O)N2Cc2cccc(Cl)c2)cc1COc1ccc(NC(C)=O)cc1 (configuration not stated) | . | . | 0.0% | . | . | .
Cc1ncc2c(c1CNS(=O)(=O)N(C)C)CCN(C(=O)c1ccc(-c3ccc(F)cc3)cc1)C2 | . | . | -1.1% | . | . | i
Cc1ccc(NC(=O)CN2C(=O)c3cccnc3Sc3ccccc32)c(Br)c1 | . | . | 0.4% | . | . | .
Cc1ccc(NC(=O)C2CCC(CNS(=O)(=O)c3csc(C(N)=O)c3)CC2)cc1Cl (configuration not stated) | . | -8.2% | 11.2% | . | . | i
COC(=O)Nc1nc2ccc(-c3n[nH]c(=O)c4ccccc34)cc2[nH]1 | 8.8% | -10.2% | 14.9% | 60.0 | -258.7% | i
Cc1ccc(-c2cc(C(F)(F)F)n3nc(C(=O)NCCCn4ccnc4)cc3n2)cc1C | 14.6µM* | -11.0% | ? | -9.6 | ? | i
C[C@@H](NCc1cc2ccccc2[nH]1)c1cccc2ccccc12 | . | -15.9% | . | . | . | .
Cc1cc(-c2ccccc2)nc(N/N=C/c2ccco2)n1 | -2.8% | 21.4% | 0.3%[38.3 µM] | -11.2 | 8.0% | i
O=C(CCC(=O)Nc1ccc(Br)cc1)N/N=C/c1ccccc1O | 16.2% | ? | 7.3% | 144.1 | ? | i
CC(=O)Nc1ccccc1NC(=O)c1cc(C)ccc1C | 2.8% | 12.2% | 1.5% | 15.9 | -2.9% | i
CCc1cccc(C)c1NC(=O)COC(=O)c1c2c(nc3ccccc13)/C(=C\c1cccs1)CCC2 | 10.3µM* | 0.9% | -1.8% | -11.2 | 18.4µM* | i
CCN1CCN(c2nc3c(C)cccn3c(=O)c2/C=C(\C#N)C(=O)NCCCOC)CC1 | 18.4µM* | -5.4% | 0.0% | -18.5 | 20.6µM* | i
CC(=O)C1=C(C)NC(SCc2ccc(C#N)cc2)=C(C#N)C1c1ccco1 (configuration not stated) | 11.1% | -5.9% | 0.9% | 7.8 | ? | i
O=[N+]([O-])c1ccc2nc(/C=C/c3ccc(Cl)cc3)[nH]c2c1 | -3.8% | ? | ? | -93.9* | 0.0% | ?
CCOC(CN=c1nc(N(C)C)ss1)OCC | ? | ? | -6.2% | -100.9* | ? | .
c1ccc(-c2cc(-c3ccc(N4CCOCC4)cc3)nc3ccccc23)cc1 | ? | -13.3% | 4.8% | -7.2 | 15.8% | .
CCN(CC)S(=O)(=O)c1ccc(N/N=C/c2ccc(O)cc2O)nc1 | ? | 2.82µM* | 8.5% | 82.4 | ? | ?
CN1CCN(NC(=O)c2cc(-c3ccccn3)nc3ccccc23)CC1 | 1.5% | 0.1% | 0.1% | 11.6 | 1.1% | i
SMILES | MCF10A rereplic | ATXN2 expr inh | PINK1 expr mod | IL-1B inflam inh | SW480 rereplic | ATXN viability
Cc1cc(/C=N/NC(=O)Cn2c3ccccc3c(=O)c3ccccc32)c(C)n1-c1ccc(Cl)cc1 | 11.6µM* | -4.7% | 3.9% | 0.0 | 15.9% | .
COc1ccc(/C=C(/NC(=O)c2ccccc2)C(=O)N2CCOCC2)cc1OC | 9.6% | 7.1% | 3.9% | -67.4* | -3.3% | i
CNC1=C(N(C(C)=O)c2ccc(Br)cc2)C(=O)c2ccccc2C1=O | 0.581µM* | ? | -0.4% | -78.5* | 8.2µM* | .
COc1ccc(F)c(CN2CCC(CO)(Cc3cccc(C(F)(F)F)c3)CC2)c1 | ? | -36.1% | 3.7% | ? | 4.2% | i
Cc1ccc(Cn2c(=O)n(Cc3ccccc3)c(=O)c3c(C)c(C)sc32)cc1 | . | -7.9% | 1.3% | . | . | i
CCOC(=O)c1c(CSCc2ccccc2)oc2ccc(O)c(CN(C)C)c12 | 20.0% | ? | -1.0% | -82.2* | ? | ?
Cc1ccc(Nc2nc3ccccc3[nH]2)nc1 | 9.9% | -29.7% | 2.1% | -52.9* | 15.6% | ?
Cc1ccc(/C(=C\CN2CCCC2)c2cccc(/C=C/C(=O)O)n2)cc1 | . | . | . | . | . | i
COc1ccccc1/C=C/C(=O)NC(=S)NCC1CCCO1 (configuration not stated) | 0.8% | 11.0% | 2.1% | -62.0* | -2.6% | i
CN(/N=C/c1ccc(O)cc1O)c1nc(-c2ccccc2)cc(-c2ccccc2)n1 | 18.4µM* | ? | -5.7% | -23.9 | ? | .
CCCCCc1cc(=O)oc2c(C(CCN(CC)CC)c3ccc(N(C)C)cc3)c(OC)cc(OC)c12 (configuration not stated) | -1.6% | ? | -0.8% | 0.0 | 1.6% | 25.1µM*
C#CCOCCOCCOCCNc1nc(N2CCN(C(=O)Cn3cc(CCCCN)nn3)CC2)nc(N2CCN(C(=O)[C@H](Cc3ccc(O)cc3)n3cc(CCO)nn3)CC2)n1 | 3.66µM* | 0.3% | -0.6% | 7.8 | 4.7%[9.22 µM] | i
COc1ccccc1-n1c(C)nc2cc(C(=O)NCCN3CCOCC3)ccc21 | -9.0% | . | -0.4% | -0.3 | 3.66µM* | i
CC(C)N(CC[C@H](c1ccccc1)c1cc(CO)ccc1O)C(C)C | . | -7.5% | . | . | . | .
Nc1ccc(Cl)c(S(=O)(=O)Nc2cccc(Cl)c2)c1 | 0.184µM* | -5.7% | 2.4% | 2.2 | -62.7% | i
C=CCn1c(-c2cc(OC)cc(OC)c2)n[nH]c1=S | -3.3% | -2.8% | -0.5% | 0.9 | 1.0% | i
Cc1cc(Sc2nc(N)ncc2[N+](=O)[O-])ncn1 | ? | -6.6%[11.3 µM] | 2.6% | -108.7* | ? | i
CC1=C(C(=O)Nc2nc3ccccc3s2)C(c2ccco2)C(C#N)=C(SCC(=O)NC2CCCCC2)N1 (configuration not stated) | 14.6µM* | -27.2% | 5.3% | ? | 18.4µM* | .
Cc1cc(-c2cc(C)c(N)cc2C)c(C)cc1N | 126.7% | 0.0% | 9.7% | 23.0 | 18.4µM* | i
O=C(NC1CCCCCCC1)c1cnccn1 | 0.2% | 7.7% | -0.5% | 5.8 | -10.4% | i
CSc1cccc(NC(=S)N2CCCN(Cc3cccc(Cl)c3)C2)c1 | ? | ? | 18.1% | -82.3* | ? | i
